Measurements from the supplement of paper PMC3334620.
Over roughly 33,000 sequences, “E-score (-0.5 to 0.5)” has its median near -0.0059; the highest 2% begin near 0.26. Many of the other results were omitted from the sample, so the highest values are more common in it than they were.

Biological target: T1, Cin5 (UniProt P40917)
T1 sequence: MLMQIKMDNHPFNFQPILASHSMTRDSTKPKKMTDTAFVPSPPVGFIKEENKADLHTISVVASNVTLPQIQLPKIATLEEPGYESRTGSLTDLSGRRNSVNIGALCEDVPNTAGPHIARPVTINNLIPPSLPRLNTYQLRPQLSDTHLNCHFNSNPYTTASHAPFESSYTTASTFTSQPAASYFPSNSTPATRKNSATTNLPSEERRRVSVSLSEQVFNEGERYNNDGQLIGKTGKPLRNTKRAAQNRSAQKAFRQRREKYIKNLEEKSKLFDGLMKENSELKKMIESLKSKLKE
Assay: PBM E-score (8-mer binding enrichment) (E-score (-0.5 to 0.5)); higher = stronger / more preferred TF binding
Conditions: protein concentration: 100 nM; construct: GST-full length
Method in brief: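 Each ungapped eight-base word and its reverse complement, pooled, received an E-score from the Universal PBM Analysis Suite. Underlying scans, normalised with masliner, recorded fluorescent anti-GST bound to GST-tagged yeast transcription factors. These were applied at about 100-200 nM to universal all-10-mer Agilent arrays double-stranded by primer extension.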

Row | Sequence | PBM E-score
1 | CCGGCTTC | 0.0218
2 | GGGATTAC | 0.264
3 | ATATGAAC | 0.132
4 | ATGAATGC | 0.167
5 | GGTTCCCA | -0.0888
6 | ACTAAGCA | 0.241
7 | CTATAAAA | -0.0202
8 | CTACTACA | 0.173
9 | CCCATCAG | -0.165
10 | ATCATTTC | 0.264
11 | AATAAATG | 0.269
12 | GTATATAC | 0.104
13 | AATTAGTA | 0.308
14 | AATTTTTC | 0.057
15 | ATTTATAA | 0.299
16 | CCATTACA | 0.223
17 | AGGCTATA | -0.161
18 | ATGATATC | 0.167
19 | CTTCGCCA | -0.137
20 | GTGTAGGA | -0.0437
21 | TAATCCAA | 0.283
22 | CTATTAAC | 0.115
23 | TATGCTCA | 0.132
24 | AAATAAGT | 0.12
25 | ATCAATTA | 0.317

Row | Sequence | PBM E-score
26 | TGGGGTAA | 0.0776
27 | GTCACCGA | -0.12
28 | ATACATAT | 0.318
29 | ACTAATCG | 0.355
30 | ACGCCTGC | -0.234
31 | CCTGAAAA | -0.101
32 | AGTCTCAG | -0.123
33 | AAAAGACT | -0.205
34 | AAAAGCTG | -0.148
35 | GGCCAGGA | -0.0739
36 | AGAGCGCA | -0.168
37 | CCCATCGC | 0.0166
38 | CGTTGCGA | -0.0384
39 | CACATAAC | -0.00529
40 | CTGACATA | 0.153
41 | ATTGCTTG | 0.177
42 | ATTTTCCG | 0.329
43 | ACATATTG | 0.0935
44 | ATAATACG | 0.213
45 | AGGCAGAC | -0.247
46 | ACTATATA | 0.309
47 | GAATATTA | 0.274
48 | AGCTACCT | -0.0535
49 | AACACTTA | 0.154
50 | AAAGAGCG | 0.0467

Row | Sequence | PBM E-score
51 | AATATAGA | 0.186
52 | AACAATAT | 0.345
53 | AAGACCAC | -0.205
54 | CTAAATAC | 0.085
55 | CGGGGAAG | -0.0981
56 | AACTGTCT | 0.0125
57 | ATGGACGC | -0.0507
58 | ATTTTGTG | 0.139
59 | GTAAGTAA | 0.24
60 | CCCTAATC | 0.0683
61 | CCGTAAGA | -0.122
62 | GTTACCTA | 0.131
63 | GCACCACA | -0.122
64 | CTATCTCA | -0.00021
65 | ACAGACAG | 0.195
66 | CATGGTAA | 0.0768
67 | CTCTATTA | 0.0158
68 | CAAGAAGC | 0.0478
69 | CTAACCAA | 0.0775
70 | AAAAACCA | 0.0166
71 | ATCCCGCC | 0.0426
72 | AGGCTGAC | 0.0576
73 | ATTGCGTC | 0.128
74 | TTACGCAA | 0.306
75 | ATTACTAG | 0.105

Row | Sequence | PBM E-score
76 | AATGTAAA | 0.19
77 | AGACCTTC | -0.134
78 | AAGCAGAA | 0.261
79 | CGTAGACG | -0.217
80 | GATATTAA | 0.282
81 | ACCATTGC | 0.0233
82 | ATATAGTA | 0.235
83 | CCGCGCGA | 0.186
84 | ACAAGCAA | 0.122
85 | GCCTAACC | -0.12
86 | AACCCCCC | -0.468
87 | CCCCCCTC | -0.465
88 | CAATCCCC | 0.0168
89 | GGCTGCAC | -0.148
90 | ATGCTACA | -0.0162
91 | AGATTACT | 0.182
92 | CGCGCTGA | 0.104
93 | AATGGCAT | 0.32
94 | ATTACTAC | 0.145
95 | CTACAAAA | 0.111
96 | ATTATTTA | 0.319
97 | GAAGAACA | 0.215
98 | GAGGCGAC | -0.213
99 | CCAGTCCC | -0.0959
100 | AATTCTCA | 0.0439

Row | Sequence | PBM E-score
101 | AACTAGGT | 0.118
102 | ATTAGTAC | 0.173
103 | ACCCACCC | 0.323
104 | AGTAGATA | 0.306
105 | CTAATTAC | 0.24
106 | ATAAAGTA | 0.264
107 | ATTTCTCC | 0.0831
108 | CCGCATGA | -0.136
109 | ACTGGAGC | -0.253
110 | ATAATTAA | 0.303
111 | TAAACTAA | 0.252
112 | CATGCTTC | 0.0417
113 | GAGAACAC | 0.047
114 | CCACCTCC | -0.266
115 | TATGGGGA | 0.27
116 | AAATTAAA | 0.214
117 | CACTTACA | 0.127
118 | ATTACCTC | 0.142
119 | CGGCTAAG | -0.025
120 | ACCCGATA | -0.0171
121 | ACGGAGAG | 0.00731
122 | GATAAATA | 0.245
123 | ATAGATTA | 0.302
124 | CTTACGAC | 0.103
125 | ATACCTAT | 0.176

Row | Sequence | PBM E-score
126 | TAACCGGA | 0.106
127 | GACCTTCC | -0.147
128 | AAATCCAC | 0.0254
129 | ACAATGTG | 0.0255
130 | GTGATCGA | 0.273
131 | AAATAATT | 0.301
132 | GTAGGGAA | 0.00147
133 | CCGTTGGC | -0.124
134 | CTATTAAG | -0.041
135 | GTATCACA | 0.154
136 | GCACTTAC | 0.112
137 | ATAGTTTA | 0.0429
138 | AGGAGACC | -0.201
139 | ATACAAAA | 0.28
140 | ATCATATG | 0.169
141 | TGACATCA | 0.356
142 | CCGGGACG | -0.162
143 | ATCGTGTC | 0.0401
144 | CCGCATAA | 0.283
145 | AATTAATA | 0.341
146 | AGGGCCCC | -0.322
147 | AACGATGT | 0.0581
148 | ATGATAAA | 0.188
149 | TATAGTCA | 0.0921
150 | TATATATA | 0.369

Row | Sequence | PBM E-score
151 | ATTAGTCA | 0.341
152 | GCACCTAA | -0.0501
153 | ATCCGGCA | 0.0463
154 | CAATCCTC | -0.129
155 | ACAATCCA | 0.209
156 | ATAACCAG | 0.0194
157 | ACTGCCAC | -0.012
158 | AATTTACG | 0.234
159 | AATCTAAT | 0.0853
160 | CCATTACG | 0.0601
161 | AACATGTG | 0.257
162 | AATAGTAG | 0.144
163 | AAAGACGA | 0.036
164 | GATTTCGA | 0.11
165 | CTTTGCCC | -0.199
166 | GAGCTTAC | 0.191
167 | AACTTTTC | 0.0286
168 | CTTCGTAA | 0.0958
169 | CTTACACC | -0.0748
170 | TTAGCTAA | 0.343
171 | ACCGCCGC | -0.101
172 | CAAGCTGA | 0.233
